This is a sample that favours compounds with a hit; in the whole collection about 6.9% have one here.
SW480 rereplic: inducers of DNA re-replication in SW480 colon cancer cells. Potency, µM (top dose mostly 46.1 µM), inactives show at the top dose re-replication activation, actives largely listed as activators. SW480 DNA re-replication, Hoechst DNA content imaging, 48 h. actives 1.8% (n = 340,000); further: potency means the concentration at half of the fitted maximal effect; % of control where 0% means no effect; nearly all actives have a fitted effect of over 55% in size
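Cells (250 per well) received 23 nL compound or DMSO by pin tool and were kept 48 hr at 37 C, 5% CO2. Nuclei were then stained with Hoechst for 40 min and scanned for DNA content.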
KB-V1 MDR tox: kills drug-selected multidrug resistant KB-V1 cells; actives 3.4% (n = 400,000); AID 1347076; KB-V1 MDR cells viability, CellTiter-Glo, 72 h; Potency, µM (doses to about 46.1 µM), most hits filed as cytotoxic; further: potency means the concentration at half of the fitted maximal effect; on the % scale 0 is the no-effect control and ±100 the full control effect; nearly all actives have a fitted effect of over 60% in size
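KB-V1 cells (P-gp-expressing MDR subline of KB-3-1) in phenol-red-free DMEM with 10% FBS were exposed to library compounds over a concentration series for 72 h at 37 degrees C. Viability read by CellTiter-Glo luminescence; concentration-effect curves fitted after normalization.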
S-ASM inh: inhibitors of human secretory acid sphingomyelinase; P17405; placental ASM, HMU-PC fluorogenic substrate, 60 min; Potency, µM (highest dose often 57.5 µM), for inactives: top-dose activity change, negative = inhibition, usual class: inhibitors; actives 0.006% (n = 340,000); AID 504937; further: potency means the concentration at half of the fitted maximal effect
Target sequence (P17405 47-631 limits assumed): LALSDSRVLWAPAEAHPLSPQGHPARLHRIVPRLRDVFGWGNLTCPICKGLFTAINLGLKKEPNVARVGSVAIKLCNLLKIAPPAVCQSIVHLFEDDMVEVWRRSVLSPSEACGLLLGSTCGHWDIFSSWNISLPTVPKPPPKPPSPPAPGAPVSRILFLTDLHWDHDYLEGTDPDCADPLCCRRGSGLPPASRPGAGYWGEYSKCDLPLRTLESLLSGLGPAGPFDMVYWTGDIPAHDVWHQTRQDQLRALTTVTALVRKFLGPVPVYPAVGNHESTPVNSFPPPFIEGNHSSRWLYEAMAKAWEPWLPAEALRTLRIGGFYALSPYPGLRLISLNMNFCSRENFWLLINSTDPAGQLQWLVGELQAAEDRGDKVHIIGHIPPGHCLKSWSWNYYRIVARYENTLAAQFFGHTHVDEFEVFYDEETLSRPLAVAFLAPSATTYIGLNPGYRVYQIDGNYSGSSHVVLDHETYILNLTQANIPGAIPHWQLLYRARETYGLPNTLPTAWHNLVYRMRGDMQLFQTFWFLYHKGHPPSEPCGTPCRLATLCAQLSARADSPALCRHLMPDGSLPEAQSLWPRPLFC
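Human placenta-derived ASM preincubated with compound 10 min at room temperature, then reacted with 9 uM (final) fluorogenic HMU-PC substrate for 60 min at 37 C. Stop solution raises pH to 10; fluorescence read at Ex 386/Em 447 nm.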
MCF10A rerep: induces DNA re-replication in MCF 10a normal breast cells; MCF 10A DNA re-replication, Hoechst nuclear intensity, 48 h; Potency, µM (series often up to 46.1 µM), inactives show at the top dose activity, positive = re-replication, most hits filed as activators; actives 2.9% (n = 350,000); AID 624296; further: potency means the concentration at half of the fitted maximal effect; % of control where 0% means no effect; nearly all actives have a fitted effect of over 50% in size
KB-3-1 tox: kills parental KB-3-1 adenocarcinoma cells | AID 1347075 | actives 1.4% (n = 400,000) | Potency, µM (series often up to 46.1 µM), hits mostly cytotoxic | KB-3-1 viability, CellTiter-Glo ATP luminescence, 72 h; further: potency means the concentration at half of the fitted maximal effect; on the % scale 0 is the no-effect control and ±100 the full control effect; nearly all actives have a fitted effect of over 60% in size
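Here the drug-naive KB-3-1 line serves as comparator for MDR sub-line selectivity; cells received compound titrations, 72 h at 37 °C, then CellTiter-Glo readout.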
Giardia killer: Giardia lamblia killing; actives 0.15% (n = 340,000); Giardia lamblia trophozoite viability; activity change, % at 7.66 µM, hits read low; in the data active means activity change below about -80%; inconclusive means between about -30% and that limit;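 further: parasites exposed to compound for two days anaerobically before the ATP read; on the % scale 0 is the no-effect control and ±100 the full control effect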
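Anaerobic 48 hrs incubation at 37 deg C of 100 trophozoites/well with test compounds; ATPLite 1-Step luminescence, 15-30 min RT, reports cellular ATP as viability.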
* marks the source's active call; other numbers are inactive results; i = inactive; ? = inconclusive; . = no result shown; ! = not active in a repeat; [ ] = dose if it differs, or a comment. Unless noted, the call rests on the fitted dose curve; in most records, active means well fitted curve in the direction sought with a large enough effect; inconclusive means small, poorly fitted or top-dose-only effect, or another doubt; inactive means no such curve, though single readings can be large; an effect the other way counts as inactive or inconclusive.

SMILES | SW480 rereplic | KB-V1 MDR tox | S-ASM inh | MCF10A rerep | KB-3-1 tox | Giardia killer
C/C(CC(=O)Nc1ccc(Cl)c(C(F)(F)F)c1)=N\NC(=O)c1ccccc1O | 107% | 18µM* | -21% | ? | ? | -4
CCOc1ccc(C(=O)Nc2cccc(NC(=O)c3ccc(C(C)(C)C)cc3)c2)cc1Br | . | i | . | . | i | .
CCOC(=O)c1ccc(NC(=O)c2cnc(N3CCCC3)nc2C)cc1 | . | i | . | . | i | .
COc1ccc(CCNC(=O)c2ccc(Br)cc2)cc1 | 16% | i | 0% | 4% | i | 32
CC(C)(Oc1ccc(Cl)cc1)C(=O)N(Cc1ccccc1)c1ccccn1 | ? | 15µM* | -1% | 8% | i | 15
COc1ccc(NC(=O)C(NC(=O)Cc2cccs2)c2ccc(C)cc2)cc1 (centres undefined) | -2% | i | 5% | ? | i | 22
CC(C)n1cc(CN2CCC(C(=O)Nc3cccc(-c4cccc(Cl)c4)c3)CC2)cn1 | 3.3µM* | ? | -8% | 18µM* | ? | 11
Cc1ccc(CNC(=O)Cc2ccc(NC(=O)N3CCSc4ncccc43)cc2)cc1 | . | i | . | . | i | .
CCOC(=O)/C(=C/c1ccc(OC(F)F)cc1)C1=Nn2c(nnc2-c2ccc(Cl)cc2)SC1 | 7.3µM* | ? | -17% | 3.7µM* | ? | -7
CCOC(=O)c1cc([N+](=O)[O-])cc([N+](=O)[O-])c1Sc1ncnc2nc[nH]c12 | 12µM* | ? | -4% | ? | ? | -9
Cc1cccc(Cc2c(C)nc3nc(SCC(=O)NCc4ccc(F)cc4)nn3c2C)c1 | . | i | . | . | i | .
O=C(NCc1ccccc1)c1noc2c1CCCCC2 | ? | 21µM* | -1% | ? | i | 8
CC1CN(Cc2nc3c(c(=O)[nH]c(=O)n3C)n2CCCc2ccccc2)CC(C)O1 (centres undefined) | -11% | 3.3µM* | 1% | 2% | i | 25
CCC12CCCN3CCc4c(n(c5ccccc45)C(O)(C(=O)OC)C1)C32 (centres undefined) | -18% | i | 160% | 1% | i | 12
Cc1cc(SCC(=O)c2ccc(Br)cc2)cc(C)[o+]1 | . | i | . | . | i | .
CC(C)Cc1cc(C(=O)NCc2ccc(Cl)cc2)no1 | . | i | . | . | i | .
Cc1cc(C)c2cc(C(O)c3nnnn3Cc3ccccc3)c(=O)[nH]c2c1 (centres undefined) | 4.6µM* | i | -1% | 2.6µM* | i | 3
CC1CCN(S(=O)(=O)c2cn(CC(=O)Nc3ccc(F)cc3)c(=O)c3ccccc23)CC1 | . | i | . | . | i | .
CCOc1ccc(CNC(=O)CCCn2ccc3cc(S(=O)(=O)N4CCCC4)ccc32)cc1 | -6% | ? | -4% | ? | ? | -29
CCOc1cc(/C=C/c2ccc3cccc([N+](=O)[O-])c3n2)ccc1O | . | 21µM* | ? | ? | 12µM* | -23
CC(=O)c1sc(NC(=O)C2(F)C(F)(F)C(F)(F)C(F)(F)C(F)(F)C2(F)F)nc1C | 0% | 7.3µM* | -5% | 9.2µM* | ? | 0
CCOC(=O)C1(C(F)(F)F)N=C(C(F)(F)F)Nc2ccc(F)cc21 (centres undefined) | 13µM* | ? | -1% | -2% | i | -19
Cc1ccc(NC(=S)N/N=C/c2ccc([N+](=O)[O-])s2)cc1 | 6.5µM* | ? | . | 10µM* | ? | ?
CC1CN(CCCCSc2ccc(Cl)cc2)CC(C)O1 (centres undefined) | ? | i | -2% | 23µM* | i | 58
Cc1ccc2c(ccc[n+]2CC(=O)c2ccccc2)c1 | -3% | i | -4% | -3% | i | 21
SMILES | SW480 rereplic | KB-V1 MDR tox | S-ASM inh | MCF10A rerep | KB-3-1 tox | Giardia killer
O=C(NCCc1ccccc1)c1cc2sccc2n1Cc1ccccc1 | 3%[9.22 µM] | i | -4% | -3% | i | 7
O=C1/C(=C\c2cc(Cl)c(O)c(Cl)c2)SC(=S)N1Cc1ccccc1 | ? | 3.7µM* | -18% | 2.1µM* | ? | -5
COc1ccc(S(=O)(=O)Nc2cccc(-c3ccc(N4CCCCCC4)nn3)c2)cc1 | . | i | . | . | i | .
COC(=O)C1=CN(C2CC2)C=C(C(=O)OC)C1c1ccc(C(=O)OC)cc1 | 4% | 7.3µM* | i | ? | i | 6
Cc1oc(-c2ccccc2)nc1Cn1c(=O)cc(-c2ccccc2)c2c(C)nn(C)c21 | . | i | . | . | i | .
COc1ccccc1C#Cc1ccc2c(=O)c3ccccc3n(C)c2c1 | -4% | i | 261% | 21µM* | i | -11
Cc1ccc(O)c(C(CC(=O)NC(C)C)c2ccccc2)c1 (centres undefined) | 58% | i | -2% | 6% | ? | 38
CC(=O)Nc1cccc(-c2ccnc3c2CC(C)(C(=O)Nc2ccc(F)c(Cl)c2)O3)c1 (centres undefined) | . | 21µM* | . | . | ? | .
Nc1nc(NCCc2ccccc2)c2[nH]cnc2n1 | . | i | . | . | i | 16
Cc1cc(NC(=O)CSCC(=O)Nc2ccccc2Oc2ccccc2)no1 | -9% | 10µM* | -4% | 21% | ? | 8
NS(=O)(=O)c1ccc(Nc2ncccc2[N+](=O)[O-])cc1 | 3% | ? | -4% | -1% | i | -91*
COC(=O)[C@@]1(C(C)C)N=C(c2cc(OC)c(OC)c(OC)c2)[C@]2(O1)C(=O)N(C)c1ccc(Br)cc12 | . | i | . | . | i | .
CCn1ncc(Br)c1C(=O)Nc1ccccc1C(=O)OC | 2% | ? | -3% | 3% | 21µM* | -16
O=C(CNC(=O)c1ccccc1Br)N/N=C/c1ccccc1O | ? | ? | i | ? | ? | 8
Cc1ccc(Cl)cc1NS(=O)(=O)c1cc2c(cc1F)NC(=O)CC2 | . | i | . | . | i | .
Cc1cccc(-n2c(=O)c3c4c(sc3n3cnnc23)CCCC4)c1 | . | ? | . | . | i | .
CC(C)(C)C(=O)Nc1nc(-c2ccccc2)ns1 | -6% | 15µM* | -3% | ? | ? | -10
Cn1c(=O)n(Cc2ccccc2)c(=O)c2c1nc1n2CCN1Cc1ccco1 | ? | i | 3% | 0.73µM* | i | 27
CCOC(=O)c1cnc(SCc2nc(N)nc(Nc3ccc(C)cc3)n2)nc1N | ? | ? | -13% | 10µM* | ? | -23
O=C(NCCC1CCCCN1S(=O)(=O)c1ccccc1)C(=O)NC1CCCC1 (centres undefined) | -2% | ? | 1% | 3% | i | -15

Screening data from PubChem BioAssay.
